Assay [1] in a line: qHTS assay for small molecules that induce genotoxicity in human embryonic kidney cells expressing luciferase-tagged ATAD5 (AID 651632). Further: nearly all actives have a fitted effect of over 15% in size. Further: potency means the concentration at half of the fitted maximal effect. In a few lines:
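Quantitative HTS in HEK293T expressing luciferase-tagged ATAD5, whose levels rise upon DNA damage. Exposure ran 16 hr at 37C and 5% CO2, with luminescence read 30 min after Amplite addition at room temperature.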
On the technique in general: In qHTS, concentration-response curves come from the screen itself.

Assay [2] in a line: qHTS assay for small molecule agonists of the p53 signaling pathway - cell viability (AID 651633; calls by dose curve; further: nearly all actives have a fitted effect of over 30% in size; further: potency means the concentration at half of the fitted maximal effect). In a few lines: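 p53RE-bla cells were treated with compound for 16 hours at 37 C. Cytotoxicity was then measured as CellTiter-Glo luminescence after 30 min at room temperature.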
Assay [3] can be described thus: qHTS assay for small molecule disruptors of the mitochondrial membrane potential - cell viability (AID 720634; calls by dose curve; further: nearly all actives have a fitted effect of over 20% in size; further: potency means the concentration at half of the fitted maximal effect). Put shortly: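 ATP-based luminescent viability readout (CellTiter-Glo, 30 min, room temperature) in HepG2 cells multiplexed with the m-MPI membrane potential dye; compound exposure lasted 1 hr at 37 C.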
The nature of assay [4]: qHTS assay for small molecule disruptors of the mitochondrial membrane potential (AID 720635). Further: potency means the concentration at half of the fitted maximal effect. Put shortly:
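HepG2 cells exposed to compound 1 hr at 37C, then Mito-MPS dye 30 min. Ratio read of aggregate (540/590 nm) versus monomer (490/535 nm) fluorescence.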

Assay [5] is described as follows: qHTS assay to test for compound auto fluorescence at 590 nm (red) in HepG2 cells (AID 720674). Further: potency means the concentration at half of the fitted maximal effect. Put shortly: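 Fluorescence at 590 nm emission following 540 nm excitation was recorded from HepG2 wells one hour after compound transfer, with DMSO-only wells as vehicle and Rose Bengal sodium equivalency as the scale.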
A short description of assay [6]: qHTS assay to test for compound auto fluorescence at 535 nm (green) in HepG2 cells (AID 720675). Further: potency means the concentration at half of the fitted maximal effect.
Assay [7] is described as follows: qHTS assay to test for compound auto fluorescence at 460 nm (blue) in HEK293 cells (AID 720678). In a few lines:
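After cell attachment (4-5 hr, 37C), compounds were pinned onto HEK293 monolayers in 10% dialyzed FBS medium. The blue channel (405/460 nm) was read following overnight culture. Equivalency was calculated against triamterene.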

Assay [8] in a line: qHTS assay to test for compound auto fluorescence at 590 nm (red) in HEK293 cells (AID 720679). Further: potency means the concentration at half of the fitted maximal effect. In a few lines:
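Plates of HEK293 cells (10% dialyzed FBS) are treated with 23 nL compound or DMSO vehicle after a 4-5 hr attachment period, incubated overnight at 37C, and read for red fluorescence at 540/590nm.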

Assay [9] can be described thus: qHTS assay for small molecules that induce genotoxicity in human embryonic kidney cells expressing luciferase-tagged ATAD5 - cell viability (AID 651634; calls by dose curve; further: nearly all actives have a fitted effect of over 25% in size; further: potency means the concentration at half of the fitted maximal effect). Put shortly:
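After 15.5 hr incubation with compound at 37C, 5% CO2, HEK293T ATAD5-luciferase cells received CellTiter-Fluor reagent; fluorescence intensity was quantified following 30 min at 37C.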

Each structure is given as a SMILES string. Results filed as inconclusive are left out. The source made the active and inactive calls. Unless noted, the call rests on the fitted dose curve; in most records, active means well fitted curve in the direction sought with a large enough effect in the repeat runs; inconclusive means weak or mixed curves; inactive means no such curve, though single readings can be large; an effect the other way counts as inactive or inconclusive. Positions of bridges follow the written chain, without caps; N, C: chain ends. Non-standard residues stand in square brackets, D forms with d. Residues, ends and D or L forms follow the SMILES beside them. ξ: configuration not given here. *: point of attachment. d(aThr) = C[C@@H](O)[C@@H](N)C(=O)O; ξThr(3R) = C[C@@H](O)C(N)C(=O)O; X3 = CC[C@@H](C)CCCCC(=O)*; dDab = NCC[C@@H](N)C(=O)O
Tags describe the fitted curve by direction and shape or compound fluorescence and quenching.

Regarding `C[N+]1(C)[C@@H]2CC(OC(=O)C(O)(c3cccs3)c3cccs3)C[C@H]1[C@@H]1O[C@@H]12` (some centres undefined), the Potency entry in [1], in assay [2], in assay [3], in [4], in [5] and in [6] was “inactive” in each case. Besides, the Potency entry in assay [7] and in assay [8] was “inactive” each time.
Consider `COc1c(O[C@@H]2O[C@H](CO)[C@@H](O)[C@H](O)[C@H]2O)cc2c(c1OC)-c1ccc(SC)c(=O)cc1[C@@H](NC(C)=O)CC2`, for which the Potency result in [1], in assay [2], in assay [9], in assay [3], in [6] and in [7] was “inactive” throughout. The Potency entry in assay [8] was “inactive”.
Turning to `CC1(C)C(\C=C/C=C\C=C/C=C2/N(CCCCS(=O)(=O)O)c3ccc4ccccc4c3C2(C)C)=[N+](CCCCS(=O)(=O)[O-])c2ccc3ccccc3c21`, the Potency result in assay [1], in assay [2], in assay [3], in [5], in assay [6] and in assay [7] was “inactive” each time. Also, the Potency entry in assay [8] was “inactive”.
Consider `NC(=O)C[C@@H](N)C(=O)O`, for which the Potency result in [1], in [2], in [9], in assay [3], in assay [5] and in [6] was “inactive” in each case. Further, the Potency result in assay [7] and in assay [8] was “inactive” each time.
Regarding `O=C1/C(=C\c2cccs2)CCC/C1=C\c1cccs1`, the Potency is 5.96 µM (active) in assay [1] and 21.1 µM (active) in assay [4]. Also, the Potency result in assay [2], in assay [9], in assay [5], in assay [6], in assay [7] and in [8] was “inactive” each time.
Regarding `CCCCCc1ccc(C)cc1O`, the Potency entry in [1], in [2], in [9], in [5], in assay [6] and in assay [7] was “inactive” throughout. The Potency entry in assay [8] was “inactive”. Moreover, the Potency in assay [4] is 10.6 µM (active).
Consider `CCN(CC)Cc1cc(Nc2ccnc3cc(Cl)ccc23)ccc1O`, for which the Potency result in assay [1], in assay [2], in [3], in assay [4], in [5] and in [6] was “inactive” throughout. The Potency entry in [7] and in [8] was “inactive” in each case.
Turning to `O=C(Nc1ccc(Br)cc1)c1cc(Br)c(Br)s1`, the Potency entry in assay [1], in [5], in [6], in assay [7] and in [8] was “inactive” each time. In addition, the values for the Potency in assay [2], in [3] and in assay [4] were 29.8 µM (active), 3.35 µM (active) and 0.668 µM (active), respectively.
Take `CCOC(=O)C1=C(COCCN)NC(C)=C(C(=O)OC)C1c1ccccc1Cl` (centres undefined): the Potency entry in [1], in assay [9], in assay [3], in [5], in assay [6] and in assay [7] was “inactive” throughout. In addition, the Potency result in [8] was “inactive”.
Take `CN1CCCC(CN2c3ccccc3Sc3ccccc32)C1` (centres undefined): the Potency entry in [1], in assay [2], in assay [3], in [5], in assay [6] and in assay [7] was “inactive” throughout. In addition, the Potency entry in assay [8] is “inactive”.
With `CCC[C@@]1(CCc2ccccc2)CC(O)=C([C@H](CC)c2cccc(NS(=O)(=O)c3ccc(C(F)(F)F)cn3)c2)C(=O)O1`, the Potency result in assay [1], in [9], in [3], in assay [5], in assay [6] and in [7] was “inactive” each time. The Potency result in assay [8] is “inactive”. For the same molecule, in assay [4], the Potency was 23.7 µM (active).
On to `CN[C@@H]1[C@@H](O)[C@@H](O[C@@H]2[C@@H](O)[C@H](OC3OC(CN)=CCC3N)[C@@H](N)C[C@H]2N)OC[C@]1(C)O` (some centres undefined), for which the Potency entry in assay [1], in assay [9], in assay [3], in assay [4], in [5] and in assay [6] was “inactive” in each case. Besides, the Potency entry in [7] and in assay [8] was “inactive” each time.
As to `C=C1C(=C/C=C2\CCC[C@]3(C)[C@@H]([C@H](C)/C=C/[C@H](C)C(C)C)CC[C@@H]23)C[C@@H](O)C[C@@H]1O`, the Potency entry in [1], in assay [9], in assay [3], in [5], in assay [6] and in [7] was “inactive” in each case. Also, the Potency entry in assay [8] was “inactive”.
As for `CC[C@@H](C)CCCCC(=O)N[C@H](CCN)C(=O)N[C@@H](C(=O)N[C@H](CCN)C(=O)N[C@@H]1CCNC(=O)C([C@@H](C)O)NC(=O)[C@@H](CCN)NC(=O)[C@@H](CCN)NC(=O)[C@@H](CC(C)C)NC(=O)[C@@H](Cc2ccccc2)NC(=O)[C@@H](CCN)NC1=O)[C@@H](C)O` (stereo partly drawn) (X3-[dDab][d(aThr)][dDab][dDab][dDab][dF][dL][dDab][dDab][ξThr(3R)]; lactam 4-C), the Potency result in assay [1], in [9], in [3], in assay [4], in assay [5] and in assay [6] was “inactive” throughout. Also, the Potency result in assay [7] and in assay [8] was “inactive” in each case.
In the case of `O=C(O)CN(CC(=O)O)CC1=CC2C(=CC1=O)Oc1cc(O)c(CN(CC(=O)O)CC(=O)O)cc1C21OC(=O)c2ccccc21` (centres undefined), the Potency result in [1], in [2], in assay [3] and in assay [7] was “inactive” throughout. For the same molecule, the Potency in assay [6] was 10 µM (active).
`CC1=C[C@H](O)CC(C)(C)[C@H]1/C=C/C(C)=C/C=C/C(C)=C/C=C/C=C(C)/C=C/C=C(C)/C=C/C1=C(C)C[C@@H](O)CC1(C)C`: the Potency entry in assay [1], in assay [9], in assay [3], in [5], in [6] and in [7] was “inactive” in each case. The Potency entry in assay [8] is “inactive”.
Consider `C[C@@H]1CCC2[C@@H](C)[C@@H](O)O[C@@H]3O[C@@]4(C)CC[C@@H]1[C@@]23OO4` (some centres undefined), for which the Potency result in assay [1], in assay [3], in [4], in assay [5], in [6] and in assay [7] was “inactive” each time. Moreover, in assay [8], the Potency entry was “inactive”. Also, the Potency in [9] was 13.3 µM (active).
Consider `CC(CN(C)C)CN1c2ccccc2Sc2ccc(C(F)(F)F)cc21` (centres undefined), for which the Potency result in [1], in [9], in [3], in assay [5], in [6] and in assay [7] was “inactive” in each case. In addition, the Potency entry in [8] was “inactive”.
On to `CCCCCCC(=O)O[C@H]1CC[C@H]2[C@@H]3CCc4cc(O)ccc4[C@H]3CC[C@]12C`, for which the Potency entry in assay [1], in [9], in assay [3], in assay [5], in assay [6] and in assay [7] was “inactive” each time. The Potency result in assay [8] was “inactive”. Moreover, the Potency in [4] was 11.9 µM (active).
Take `O=C(O)c1c(Cl)c(Cl)c(Cl)c(Cl)c1-c1c2cc(I)c(=O)c(I)c-2oc2c(I)c(O)c(I)cc12`: the Potency entry in assay [1], in assay [3], in assay [6] and in assay [7] was “inactive” in each case. For the same molecule, the Potency is 26.6 µM (active) in assay [9], 11.2 µM (active) in assay [5] and 11.2 µM [fluorescent] (active) in assay [8].
